Inconclusive results are not listed. Calls of active or inactive are those of the source. Calls come from the whole dose curve; as a rule, active = well fitted inhibition curve with a large enough effect; inconclusive = small, poorly fitted or top-dose-only effect; inactive = flat fitted curve, though single readings scatter.
Assay: Identification of antibody-drug conjugate (ADC) payloads which are substrates of ATP-binding cassette drug efflux transporters: ABCB1-HEK293-MDR-19 cell line with tariquidar
Conditions: HEK293 ABCB1 (MDR-19) + tariquidar, CellTiter-Glo viability, 48 h
Source text: Antibody-drug conjugates (ADCs) feature an antibody recognizing a specific protein joined to a potent toxic payload. Numerous antibody-drug conjugates have received FDA approval; however, clinical resistance arises. Resistance mechanisms include decreased expression or mutation of the antibody target, impaired payload release, or increased expression of ATP-binding cassette (ABC) efflux transporters associated with multidrug resistance. We therefore sought to characterize the interaction of ABC multidrug transporters with ADC payloads. We performed a high-throughput screen with 27 common ADC payloads using cells lines expressing ABC transporters P-glycoprotein (P-gp, encoded by ABCB1) or ABCG2 (encoded by ABCG2). Confirmatory assays were also performed using cells transfected to express P-gp, ABCG2, or MRP1 (encoded by ABCC1). Several commonly used ADC payloads were substrates of P-gp, including calicheamicin gamma1, monomethyl auristatin E, DM1, and DM4. All the pyrrolobenzodiazepines tested - SJG136, SGD-1882, SG2057, and SG3199 - were substrates of P-gp, ABCG2, and MRP1. […] These findings highlight the risk of transporter-mediated resistance with certain ADC payloads and underscore the importance of selecting payloads that evade ABC transporter recognition in future ADC development.
HEK-293 cells were transfected with empty vector (pcDNA) or vector containing the human ABCB1 (MDR-19), ABCG2 (R-5), or ABCC1 gene (MRP1) and were maintained in EMEM with 2 mg/mL G418 added to maintain transporter expression. The HeLa derivative KB-3-1 and the P-gp overexpressing KB-8-5-11 subline were maintained in DMEM; KB-8-5-11 additionally received 100 ng/mL colchicine. H460 parental cells were obtained from the Division of Cancer Treatment and Diagnosis Tumor Repository, National Cancer Institute at Frederick, MD and were cultured in RPMI. The ABCG2 expressing subline H460 MX20 was generated by selecting H460 cells in 20 nM mitoxantrone. Media in all cases was supplemented with 10% FBS and 1% penicillin-streptomycin. We explored 27 common ADC payloads, in two orthogonal, paired cell line sets-a drug selected and transfected set for each transporter--to identify substrates of the ABC transporters P-gp and ABCG2. Compounds were sourced from Levena Biopharma (San Diego, CA), Selleck Chem (Houston, TX), ChemieTek (Indianapolis, IN), or Microsource Discovery Systems (Gaylordsville, CT). Screening was performed as previously described. Briefly, cells were plated at a density of 500 cells/well in 1536 well plates with compounds added using a 1536-head pin tool (Kalypsys, San Diego CA). Cells were incubated with cytotoxic drugs and processed with CellTiter Glo reagent (Promega, Madison, WI) to determine viability after 48 hours. P-gp substrates were identified by comparing compound activity between paired sets of low-expressing (sensitive) and over-expressing (resistant) cell lines.
With COc1cc2cc(c1Cl)N(C)C(=O)C[C@H](OC(=O)C(C)C)[C@]1(C)O[C@H]1[C@H](C)[C@@H]1C[C@@](O)(NC(=O)O1)[C@H](OC)C=CC=C(C)C2 the Potency was 0.3 nM (active). With CC[C@H](C)[C@H](NC(=O)[C@H]1CCCCN1C)C(=O)N(C)[C@H](C[C@@H](OC(C)=O)c1nc(C(=O)N[C@@H](Cc2ccccc2)C[C@H](C)C(=O)O)cs1)C(C)C the Potency was 3.3 nM (active). In the case of COc1cc2cc(c1Cl)N(C)C(=O)C[C@H](OC(=O)[C@H](C)N(C)C(=O)CCC(C)(C)S)[C@]1(C)OC1[C@H](C)C1C[C@@](O)(NC(=O)O1)[C@H](OC)/C=C/C=C(\C)C2 (some centres not stated), the Potency is reported as 1.2 nM (active). For COc1cc2cc(C(=O)N3C[C@@H](CCl)c4c3cc(O)c3ccccc43)[nH]c2c(OC)c1OC, the Potency was 1.7 nM (active). With CC[C@@]1(O)C(=O)OCc2c1cc1n(c2=O)Cc2cc3ccccc3nc2-1 the Potency was 13.3 nM (active). In the case of CC[C@H](C)[C@@H]([C@@H](CC(=O)N1CCC[C@H]1[C@H](OC)[C@@H](C)C(=O)N[C@H](C)[C@@H](O)c1ccccc1)OC)N(C)C(=O)[C@@H](NC(=O)[C@H](C(C)C)N(C)C)C(C)C, the Potency is reported as 1.3 nM (active). With COc1cccc2c1C(=O)c1c(O)c3c(c(O)c1C2=O)C[C@@](O)(C(=O)CO)CC3OC1CC(N2CCOC(OC)C2)C(O)C(C)O1 (some centres not stated) the Potency was 1.3 nM (active).
